Activity calls are given as the source filed them. Rule for the calls: active = hit-call score of the fitted dose curve at least 0.9, where 1 is the maximum; inactive = score below 0.9.
Experiments:
[1] = read-out: Matrix Metallopeptidase 9 (MMP9), MMP9 (gene 4318); assay: BSK_KF3CT_MMP9: BioMAP Diversity Plus: KF3CT Assay for Matrix Metallopeptidase 9 (MMP9) Biomarker Activity (AID 2283074); details: primary human keratinocytes with fibroblasts; actives raise or lower the signal;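 for AC50: MMP9 protein level quantified by ELISA in the co-culture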
How it was run: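 ELISA read-out of MMP-9 at 24 h post-dosing in a co-culture of human skin keratinocytes and foreskin fibroblasts. Gain or loss of signal was fitted in both directions against DMSO.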

[2] = read-out: urokinase plasminogen activator (uPA), PLAU (gene 5328); assay: BSK_KF3CT_uPA: BioMAP Diversity Plus: KF3CT Assay for urokinase plasminogen activator (uPA) Biomarker Activity (AID 2283075); details: primary human keratinocytes with fibroblasts; actives raise or lower the signal
How it was run: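 Skin co-culture (keratinocytes + foreskin fibroblasts), human primary; 24 h post-dose; uPA by ELISA; gain/loss fit vs DMSO baseline.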

CD40, CD40 (gene 958) = assay: BSK_LPS_CD40: BioMAP Diversity Plus: LPS Assay for CD40 Biomarker Activity (AID 2283076); details: primary human HUVEC with PBMC; actives raise or lower the signal
How it was run: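 Primary human umbilical vein endothelial cells co-cultured with peripheral blood mononuclear cells, LPS-stimulated, were dosed with chemical and read 24 h later. CD40 levels were measured by ELISA and fitted bidirectionally against DMSO as negative control and baseline.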

[3] = read-out: E-selectin (Homo sapiens) (UniProt P16581); assay: BSK_LPS_Eselectin: BioMAP Diversity Plus: LPS Assay for Eselectin Biomarker Activity (AID 2283077); details: primary human HUVEC with PBMC; actives raise or lower the signal
How it was run: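 Human umbilical vein endothelial cells co-cultured with peripheral blood mononuclear cells under LPS stimulation; E-selectin measured by ELISA 24 h after chemical dosing. Activity fitted bidirectionally against DMSO as negative control and baseline.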

[4] = read-out: Interleukin-8 (IL8), CXCL8 (gene 3576); assay: BSK_LPS_IL8: BioMAP Diversity Plus: LPS Assay for Interleukin-8 (IL8) Biomarker Activity (AID 2283078); details: primary human HUVEC with PBMC; actives raise or lower the signal
How it was run: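 Human umbilical vein endothelial cells co-cultured with PBMC were stimulated with LPS; IL-8 levels were measured by ELISA 24 h after chemical dosing. Activity was fitted bidirectionally against DMSO as negative control and baseline.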

[5] = BSK_LPS_SRB: Viability Assessment in the BioMAP Diversity Plus: LPS Assay (AID 2283079); details: primary human HUVEC with PBMC;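 note: total protein by sulforhodamine B absorbance as a cytotoxicity measure; measured one day after compound addition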
How it was run: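 Human umbilical vein endothelial cells co-cultured with PBMC (LPS system) were dosed for 24 h. Total protein was stained with 0.1% sulforhodamine B after 10% TCA fixation, read at 560 nm, and fitted bidirectionally against DMSO baseline.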

[6] = read-out: Interleukin-1 alpha (IL1a), IL1A (gene 3552); assay: BSK_LPS_IL1a: BioMAP Diversity Plus: LPS Assay for Interleukin-1 alpha (IL1a) Biomarker Activity (AID 2283080); details: primary human HUVEC with PBMC; actives raise or lower the signal
How it was run: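 Human umbilical vein endothelial cells co-cultured with peripheral blood mononuclear cells were LPS-stimulated and exposed to test chemicals for 24 h. IL-1 alpha was quantified by ELISA, with bidirectional curve fitting against DMSO as the negative control and baseline.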

[7] = read-out: Monocyte Chemoattractant Protein-1 (MCP1), CCL2 (gene 6347); assay: BSK_LPS_MCP1: BioMAP Diversity Plus: LPS Assay for Monocyte Chemoattractant Protein-1 (MCP1) Biomarker Activity (AID 2283081); details: primary human HUVEC with PBMC; actives raise or lower the signal;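 for AC50: co-culture stimulated with LPS; secreted MCP-1 protein quantified by ELISA in culture supernatant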
How it was run: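 HUVEC plus PBMC co-culture (human primary cells, LPS system) exposed to test chemical for 24 h; MCP-1 measured by ELISA. Bidirectional curve fitting against DMSO baseline; parallel SRB total-protein staining flags overt cytotoxicity.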

[8] = BSK_LPS_PGE2: BioMAP Diversity Plus: LPS Assay for Prostaglandin E2 (PGE2) Biomarker Activity (AID 2283082); details: primary human HUVEC with PBMC; actives raise or lower the signal;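 for AC50: secreted prostaglandin E2 measured by ELISA in LPS-stimulated co-culture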
How it was run: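 PGE2 release measured by ELISA in an LPS-activated co-culture of human umbilical vein endothelial cells and peripheral blood mononuclear cells, read at 24 h post-dosing. DMSO served as baseline for bidirectional curve fitting.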

Chain of E-selectin (Homo sapiens) (P16581 whole entry, looked up): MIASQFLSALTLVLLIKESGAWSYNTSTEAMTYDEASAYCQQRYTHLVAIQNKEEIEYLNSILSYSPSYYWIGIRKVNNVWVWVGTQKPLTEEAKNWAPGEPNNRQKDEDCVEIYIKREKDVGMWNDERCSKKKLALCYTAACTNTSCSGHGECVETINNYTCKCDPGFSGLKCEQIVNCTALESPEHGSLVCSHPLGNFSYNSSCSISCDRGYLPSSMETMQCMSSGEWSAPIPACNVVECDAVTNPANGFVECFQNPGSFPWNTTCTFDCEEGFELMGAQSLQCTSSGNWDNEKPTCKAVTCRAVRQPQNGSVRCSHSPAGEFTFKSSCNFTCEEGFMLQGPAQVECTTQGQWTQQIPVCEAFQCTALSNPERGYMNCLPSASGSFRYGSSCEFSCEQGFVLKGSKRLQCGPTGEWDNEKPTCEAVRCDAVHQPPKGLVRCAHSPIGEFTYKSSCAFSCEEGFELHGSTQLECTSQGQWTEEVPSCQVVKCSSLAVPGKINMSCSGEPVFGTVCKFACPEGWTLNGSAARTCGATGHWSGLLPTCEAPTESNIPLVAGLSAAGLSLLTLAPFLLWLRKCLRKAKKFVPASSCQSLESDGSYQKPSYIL

Cc1c(-c2cccnc2)c2ccccc2n1CCCCC(=O)O
outcome [1]: inactive | outcome [2]: inactive | outcome (CD40, CD40 (gene 958)): inactive | outcome [3]: inactive | outcome [4]: inactive | outcome [5]: inactive | outcome [6]: inactive | outcome [7]: inactive | AC50 [8]: 1.14 µM (active)

Nc1nc2ncc(CNc3ccc(C(=O)N[C@@H](CCC(=O)O)C(=O)O)cc3)nc2c(=O)[nH]1
outcome [1]: inactive | outcome (CD40, CD40 (gene 958)): inactive | outcome [3]: inactive | outcome [4]: inactive | outcome [5]: inactive | outcome [6]: inactive | outcome [7]: inactive | outcome [8]: inactive

CC(O)CN(CCN(CC(C)O)CC(C)O)CC(C)O (stereo not drawn)
outcome [1]: inactive | outcome [2]: inactive | outcome (CD40, CD40 (gene 958)): inactive | outcome [3]: inactive | outcome [4]: inactive | outcome [5]: inactive | outcome [6]: inactive | outcome [7]: inactive | outcome [8]: inactive

CCCCCCCCCCCCCCCO
outcome [1]: inactive | AC50 (CD40, CD40 (gene 958)): 33.6 µM (active) | outcome [3]: inactive | AC50 [4]: 31.1 µM (active) | AC50 [5]: 31.7 µM (active) | AC50 [6]: 31.9 µM (active) | outcome [7]: inactive | outcome [8]: inactive

CC(C)=CCCC(C)CCO (stereo not drawn)
outcome [1]: inactive | outcome (CD40, CD40 (gene 958)): inactive | outcome [3]: inactive | outcome [4]: inactive | outcome [5]: inactive | outcome [6]: inactive | outcome [7]: inactive | outcome [8]: inactive

O=C(O)CC(O)C(=O)O (stereo not drawn)
outcome [1]: inactive | outcome [2]: inactive | outcome (CD40, CD40 (gene 958)): inactive | outcome [3]: inactive | outcome [4]: inactive | outcome [5]: inactive | outcome [6]: inactive | outcome [7]: inactive | outcome [8]: inactive

Cn1c(=O)c2c(ncn2C)n(C)c1=O
outcome [1]: inactive | outcome [2]: inactive | outcome (CD40, CD40 (gene 958)): inactive | outcome [3]: inactive | outcome [4]: inactive | outcome [5]: inactive | outcome [6]: inactive | outcome [7]: inactive | outcome [8]: inactive

CC(C)CCO
outcome [1]: inactive | outcome [2]: inactive | outcome (CD40, CD40 (gene 958)): inactive | outcome [3]: inactive | outcome [4]: inactive | outcome [5]: inactive | outcome [6]: inactive | outcome [7]: inactive | outcome [8]: inactive

CC[C@H]1CC[C@H](NCc2cc3c(cc2OC)[C@H]2C[C@H]2C(=O)N3C)[C@H](c2ccccc2)N1
outcome [1]: inactive | outcome (CD40, CD40 (gene 958)): inactive | outcome [3]: inactive | outcome [4]: inactive | outcome [5]: inactive | outcome [6]: inactive | outcome [7]: inactive | outcome [8]: inactive

O=P(OC(CCl)CCl)(OC(CCl)CCl)OC(CCl)CCl
outcome [1]: inactive | outcome [2]: inactive | outcome (CD40, CD40 (gene 958)): inactive | outcome [3]: inactive | outcome [4]: inactive | outcome [5]: inactive | outcome [6]: inactive | outcome [7]: inactive | outcome [8]: inactive

CC(C)=CCC/C(C)=C/CO
outcome [1]: inactive | outcome (CD40, CD40 (gene 958)): inactive | outcome [3]: inactive | outcome [4]: inactive | outcome [5]: inactive | outcome [6]: inactive | outcome [7]: inactive | outcome [8]: inactive

O=c1n(CC2CO2)c(=O)n(CC2CO2)c(=O)n1CC1CO1 (stereo not drawn)
AC50 [1]: 20 µM (active) | outcome [2]: inactive | AC50 (CD40, CD40 (gene 958)): 16.3 µM (active) | AC50 [3]: 20 µM (active) | AC50 [4]: 10.8 µM (active) | AC50 [5]: 12.2 µM (active) | outcome [6]: inactive | AC50 [7]: 19.5 µM (active) | outcome [8]: inactive

CCCCCCCCO
outcome [1]: inactive | outcome (CD40, CD40 (gene 958)): inactive | outcome [3]: inactive | outcome [4]: inactive | outcome [5]: inactive | outcome [6]: inactive | outcome [7]: inactive | outcome [8]: inactive

Nc1ccc(Nc2ccccc2)cc1
AC50 [1]: 3.97 µM (active) | AC50 (CD40, CD40 (gene 958)): 3.97 µM (active) | AC50 [3]: 12.9 µM (active) | AC50 [4]: 11.2 µM (active) | outcome [5]: inactive | AC50 [7]: 8.02 µM (active) | AC50 [8]: 1.44 µM (active)

CC(C)=CCC/C(C)=C\CO
outcome [1]: inactive | outcome [2]: inactive | outcome [3]: inactive | outcome [4]: inactive | outcome [5]: inactive | outcome [6]: inactive | outcome [7]: inactive | outcome [8]: inactive

CCC(C)(C)C(=O)O[C@H]1C[C@@H](C)C=C2C=C[C@H](C)[C@H](CC[C@@H]3C[C@@H](O)CC(=O)O3)[C@H]21
AC50 [1]: 31.6 µM (active) | AC50 (CD40, CD40 (gene 958)): 6.52 µM (active) | AC50 [3]: 0.168 µM (active) | outcome [4]: inactive | AC50 [5]: 4.75 µM (active) | AC50 [6]: 1.28 µM (active) | AC50 [7]: 30.5 µM (active) | outcome [8]: inactive

COCCOc1cc2cc(C(=O)NC3CCN(C(C)C)CC3)n(CC(=O)Nc3ccc(Cl)cn3)c2cn1
outcome [1]: inactive | outcome (CD40, CD40 (gene 958)): inactive | outcome [3]: inactive | outcome [4]: inactive | outcome [5]: inactive | outcome [6]: inactive | outcome [7]: inactive | outcome [8]: inactive

COc1ccc(/C=C/S(=O)(=O)NC(=O)c2ccc(C)cc2Cl)cc1
outcome [1]: inactive | outcome (CD40, CD40 (gene 958)): inactive | outcome [3]: inactive | outcome [4]: inactive | outcome [5]: inactive | outcome [6]: inactive | outcome [7]: inactive | outcome [8]: inactive

COC(=O)c1c(Cl)c(Cl)c(C(=O)OC)c(Cl)c1Cl
outcome [1]: inactive | outcome [2]: inactive | AC50 (CD40, CD40 (gene 958)): 11.4 µM (active) | outcome [3]: inactive | outcome [4]: inactive | outcome [5]: inactive | outcome [6]: inactive | outcome [7]: inactive | outcome [8]: inactive

Fc1ccccc1[C@@H](F)COC1CCC(Nc2ncnc3[nH]ncc23)CC1 (stereo partly drawn)
outcome [1]: inactive | AC50 (CD40, CD40 (gene 958)): 15.4 µM (active) | AC50 [3]: 29 µM (active) | AC50 [4]: 28.9 µM (active) | AC50 [5]: 29.2 µM (active) | outcome [6]: inactive | AC50 [7]: 30.3 µM (active) | outcome [8]: inactive

C=CC(=C)CCC=C(C)C
outcome [1]: inactive | outcome [2]: inactive | outcome (CD40, CD40 (gene 958)): inactive | outcome [3]: inactive | outcome [4]: inactive | outcome [5]: inactive | outcome [6]: inactive | outcome [7]: inactive | outcome [8]: inactive

O=C(O)c1cccc(N(Cc2cccnc2)c2ccc(OC(F)F)c(OC(F)F)c2)c1
outcome [1]: inactive | outcome [2]: inactive | outcome (CD40, CD40 (gene 958)): inactive | AC50 [3]: 11 µM (active) | AC50 [4]: 9.79 µM (active) | outcome [5]: inactive | AC50 [6]: 20 µM (active) | AC50 [7]: 10.7 µM (active) | AC50 [8]: 12.2 µM (active)

O=C1CCC(N2C(=O)c3ccccc3C2=O)C(=O)N1 (stereo not drawn)
outcome [1]: inactive | outcome [2]: inactive | outcome (CD40, CD40 (gene 958)): inactive | outcome [3]: inactive | outcome [4]: inactive | outcome [5]: inactive | outcome [6]: inactive | outcome [7]: inactive | outcome [8]: inactive

CCOCCOCCOCCO
outcome [1]: inactive | outcome [2]: inactive | outcome (CD40, CD40 (gene 958)): inactive | outcome [3]: inactive | outcome [4]: inactive | outcome [5]: inactive | outcome [6]: inactive | outcome [7]: inactive | outcome [8]: inactive
